# Records with an inconclusive call do not appear. A call without a number means that no potency is given here. Where a structure was tested more than once in an assay, its records may differ in their call. Active and inactive are the calls of the source. Unless noted, calls follow the shape of the dose curve; as a rule, active = well fitted curve in the direction sought with a large enough effect in the repeat runs; inconclusive = weak or mixed curves; inactive = no such curve, though single readings can be large; an effect the other way counts as inactive or inconclusive.
# Tests used:
# [1] = biological target: Retinoic acid receptor RXR-alpha (Homo sapiens) (UniProt P19793); assay: qHTS assay to identify small molecule agonists of the RXR signaling pathway (AID 1159527; calls by dose curve; also: nearly all actives have a fitted effect of over 35% in size; also: potency is read from the fitted curve at half-maximal effect); settings: HEK293T RXRa-UAS-bla, beta-lactamase ratio, 16 h; series mostly up to 76.8 µM
# Procedure, shortened: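 Beta-lactamase reporter assay, agonist format. Engineered HEK 293T line, charcoal-stripped FBS at 2%, overnight (16 hr) exposure, fluorescence at 460 and 530 nm after 405 nm excitation.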
# [2] = qHTS assay to identify small molecule agonists of the RXR signaling pathway - cell viability counter screen (AID 1159529); settings: RXR-alpha-bla HEK293T viability, CellTiter-Glo, 16 h; series mostly up to 76.8 µM;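 also: HEK 293T cells carrying an RXR-alpha UAS beta-lactamase reporter; nearly all actives have a fitted effect of over 50% in size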
# Procedure, shortened: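 Same-well viability check after the LiveBLAzer FRET read: CellTiter-Glo added, luminescence measured after 30 min at room temperature. Reporter HEK 293T cells had been treated with compounds for 16 hr following a 5 hr preincubation.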
# [3] = qHTS assay to identify small molecule antagonists of the retinoid acid receptor (RAR) signaling pathway - cell viability counter screen (AID 1159551); settings: C3RL4 cells viability, ATP luminescence (CellTiter-Glo), 6 h; series mostly up to 92.4 µM; also: nearly all actives have a fitted effect of over 35% in size
# Procedure, shortened: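 Viability of C3RL4 cells is quantified from ATP by luminescence after 6 h treatment at 37 C with compounds and 1 uM retinol.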
# [4] = qHTS assay to identify small molecule agonists of the retinoic acid receptor (RAR) signaling pathway (AID 1159553); settings: C3RL4 RARE luciferase reporter, agonist, 6 h; series mostly up to 73.3 µM
# Procedure, shortened: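 Compounds dissolved in DMSO were pinned onto C3RL4 cells seeded the previous day, and plates were held 6 hr at 37 C. RARE-driven luciferase output was then read by luminescence.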
# [5] = qHTS assay to identify small molecule antagonists of the estrogen related receptor (ERR) signaling pathway - cell viability counter screen (AID 1224818); settings: ERR reporter cell line viability counter screen; series mostly up to 46.1 µM;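 also: viability measured after 17.5 h of compound exposure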
# Procedure, shortened: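 Cytotoxicity check run alongside the ERR antagonist screen: cells exposed to test compounds 17.5 h at 37 C, viability taken as CellTiter-Fluor fluorescence intensity.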
# [6] = qHTS assay to identify small molecule antagonists of the estrogen related receptor (ERR) signaling pathway (AID 1224819;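 also: luminescence from an ERR-driven luciferase reporter measured with One-Glo reagent; nearly all actives have a fitted effect of over 50% in size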); settings: ERR reporter cell line, luciferase inhibition; series mostly up to 46.1 µM
# Procedure, shortened: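 ERR reporter cells were plated at 2,000 cells/well and left 6 h at 37 C/5% CO2 before pin-tool transfer of compounds in DMSO. After 18 h at 37 C, One-Glo was added and luminescence was read 30 min later at room temperature.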
# [7] = qHTS assay to identify small molecule agonists of the estrogen related receptor (ERR) signaling pathway (AID 1224820); settings: ERR reporter cell line, luciferase agonist mode; series mostly up to 46.1 µM
# Procedure, shortened: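 Following a 6 h settling period, 2,000 ERR cells per well receive DMSO-dissolved compounds by pin tool and incubate 18 h at 37 C; agonist activity is scored from One-Glo luminescence read 30 min post-addition.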
# [8] = tested on: estrogen-related receptor alpha (ERRalpha) with PGC-1alpha coactivator, human; assay: qHTS assay to identify small molecule antagonists of the estrogen related receptor signaling pathway with the pleiotropic PPARgamma coactivator (PGC) (AID 1224821; calls by dose curve;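 also: lower luminescence signal means antagonism of PGC/ERR signalling; nearly all actives have a fitted effect of over 50% in size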); settings: ERR/PGC reporter cell line, luciferase, antagonist mode; series mostly up to 46.1 µM
# Procedure, shortened: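 Screening used NTP's PGC/ERR cells, dosed via pin tool with compound in DMSO alongside positive and negative controls. After 18 h at 37 C, One-Glo reagent sat 30 min at room temperature before luminescence detection.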
# [9] = qHTS assay to identify small molecule antagonists of the estrogen related receptor signaling pathway with the pleiotropic PPARgamma coactivator (PGC) cell viability counter screen (AID 1224822;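 also: viability read after 17.5 h compound exposure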); settings: ERR/PGC reporter cell line viability counter screen; series mostly up to 46.1 µM
# Procedure, shortened: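 Viable cell signal (CellTiter-Fluor, 30 min, 37 C/5% CO2) was measured in PGC/ERR cells after a 17.5 h compound incubation.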
# Retinoic acid receptor RXR-alpha (Homo sapiens), sequence (P19793 whole entry, looked up): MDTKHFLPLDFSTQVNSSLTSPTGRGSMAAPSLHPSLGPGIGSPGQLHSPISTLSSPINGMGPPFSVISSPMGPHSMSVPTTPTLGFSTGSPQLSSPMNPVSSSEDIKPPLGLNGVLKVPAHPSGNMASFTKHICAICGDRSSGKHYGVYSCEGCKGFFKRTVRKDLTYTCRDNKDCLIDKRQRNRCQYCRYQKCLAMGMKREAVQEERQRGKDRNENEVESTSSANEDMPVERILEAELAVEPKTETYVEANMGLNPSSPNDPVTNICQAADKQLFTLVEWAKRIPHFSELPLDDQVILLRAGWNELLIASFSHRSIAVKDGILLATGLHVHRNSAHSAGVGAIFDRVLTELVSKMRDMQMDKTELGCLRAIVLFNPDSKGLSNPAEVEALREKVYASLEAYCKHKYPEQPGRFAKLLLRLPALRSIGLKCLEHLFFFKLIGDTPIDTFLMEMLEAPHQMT
smiles,measurement,setting,value
O=S(=O)(O)c1ccccc1,Potency,[1],inactive
same,outcome,[2],inactive
same,outcome,[3],inactive
same,Potency,[4],inactive
CC(=O)CCC=C(C)C,Potency,[1],inactive
same,outcome,[2],inactive
same,outcome,[3],inactive
same,Potency,[4],inactive
C=Cc1ccc(C)cc1,Potency,[1],inactive
same,outcome,[2],inactive
same,outcome,[3],inactive
same,Potency,[4],inactive
NCCNCCN,Potency,[1],inactive
same,outcome,[2],inactive
same,outcome,[3],inactive
same,Potency,[4],inactive
CCCCCCCCCCCCCCCC(=O)OC(C)C,Potency,[1],inactive
same,outcome,[2],inactive
same,outcome,[3],inactive
same,Potency,[4],inactive
CC(C)CCCCCCCOC(=O)CCCCC(=O)OCCCCCCCC(C)C,Potency,[1],inactive
same,outcome,[2],inactive
same,outcome,[3],inactive
same,Potency,[4],inactive
CC(C)(Oc1ccc(CCNC(=O)c2ccc(Cl)cc2)cc1)C(=O)O,Potency,[1],inactive
same,outcome,[2],inactive
same,outcome,[3],inactive
same,outcome,[5],inactive
same,outcome,[6],inactive
same,outcome,[7],inactive
same,outcome,[8],inactive
same,outcome,[9],inactive
COc1ccc(CCC(C)=O)cc1,Potency,[1],inactive
same,outcome,[2],inactive
same,outcome,[3],inactive
same,Potency,[4],inactive
CC(=O)Oc1ccc(C)cc1,Potency,[1],inactive
same,outcome,[2],inactive
same,outcome,[3],inactive
same,Potency,[4],inactive
c1ccc2c(c1)Cc1ccccc1-2,Potency,[1],inactive
same,outcome,[2],inactive
same,outcome,[3],inactive
same,Potency,[4],inactive
CC1(C)NC(=O)NC1=O,Potency,[1],inactive
same,outcome,[2],inactive
same,outcome,[3],inactive
same,Potency,[4],inactive
CC(CCO)CC(C)(C)C (stereo unspecified),Potency,[1],inactive
same,outcome,[2],inactive
same,outcome,[3],inactive
same,Potency,[4],inactive
CC(=O)OCc1ccccc1,Potency,[1],inactive
same,outcome,[2],inactive
same,outcome,[3],inactive
same,Potency,[4],inactive
N[C@H](Cc1c[nH]c2ccccc12)C(=O)O,Potency,[1],inactive
same,outcome,[2],inactive
same,outcome,[3],inactive
same,Potency,[4],inactive
O=C(O)c1ccc(S(=O)(=O)N(Cl)Cl)cc1,Potency,[1],inactive
same,outcome,[2],inactive
same,outcome,[3],inactive
same,Potency,[4],inactive
CC(=O)OC1CC(C)OC(C)O1 (stereo unspecified),Potency,[1],inactive
same,outcome,[2],inactive
same,outcome,[3],inactive
same,Potency,[4],inactive
O=C(OCC1CCC2OC2C1)C1CCC2OC2C1 (stereo unspecified),Potency,[1],inactive
same,outcome,[2],inactive
same,outcome,[3],inactive
same,Potency,[4],inactive
CCCCCCCCCCCCCCCCO,Potency,[1],inactive
same,outcome,[2],inactive
same,outcome,[3],inactive
same,Potency,[4],inactive
CC(C)=CCl,Potency,[1],inactive
same,outcome,[2],inactive
same,outcome,[3],inactive
same,Potency,[4],inactive
O=c1[nH]cnc2[nH]ncc12,Potency,[1],inactive
same,outcome,[2],inactive
same,outcome,[3],inactive
same,Potency,[4],inactive
same,outcome,[5],inactive
same,outcome,[9],inactive
NC(=S)NNC(N)=S,Potency,[1],inactive
same,outcome,[2],inactive
same,outcome,[3],inactive
same,Potency,[4],inactive
NCCCCCCN,Potency,[1],inactive
same,outcome,[2],inactive
same,outcome,[3],inactive
same,Potency,[4],inactive
CC1(C)OC[C@@H]2O[C@@]3(C(=O)O)OC(C)(C)O[C@H]3[C@@H]2O1,Potency,[1],21.9 µM (active) and inactive
same,outcome,[2],inactive
same,outcome,[3],inactive
same,Potency,[4],inactive
Cc1ccc(C(C)C)c(O)c1,Potency,[1],inactive
same,outcome,[2],inactive
same,outcome,[3],inactive
same,Potency,[4],inactive
O=C1C(c2[nH]c3ccccc3c2O)=Nc2ccccc21,Potency,[1],inactive
same,outcome,[2],inactive
same,outcome,[3],inactive
same,Potency,[4],inactive
